Assay results taken from PubChem BioAssay AID2685 (National Center for Advancing Translational Sciences (NCATS), 2010).
The campaign covered roughly 320,000 compounds. About 2,100 (0.66%) were called active. Not shown: some 53% with an inconclusive outcome. Calls come from the whole dose curve; as a rule, active = well fitted inhibition curve with a large enough effect in the signal ratio, with a control signal flat (not every such curve was filed as active); inconclusive = small, poorly fitted or top-dose-only effect, or effect the other way, or a change in a side signal; inactive = flat fitted curve, though single readings scatter; the % refers to the signal ratio. Shown is part of a subset that was picked to be rich in actives.

assay: qHTS Assay for Lipid Storage Modulators in Drosophila S3 Cells; conditions: BODIPY lipid droplet fluorescence, 18-24 h, cells fed with added oleic acid; cell number change: measured here: cell count max response; series mostly up to 46.1 µM; lipid storage change, negative = inhibition: at the top concentration;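 for cell number change: cells counted by Cell Tracker Red CMTPX staining in the red channel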; for lipid storage change, negative = inhibition: % is set by controls: 0 for no effect and ±100 for the full control effect
How it was run: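 Drosophila S3 cells got compounds at several concentrations plus oleic acid (400 uM solution). Laser-scanning cytometry with 488 nm excitation read lipid droplets at 500-530 nm and cells at 575-640 nm. Percent activity was relative to 20 uM Triacsin C.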
Potency is the fitted concentration of half-maximal effect.

Row | SMILES | lipid storage change, negative = inhibition | cell number change | Potency | outcome
1 | NCc1cc2c3c(c1)CCCN3CCC2 | 0.546% (inactive) | – | – | –
2 | CN(C)S(=O)(=O)c1cccc(-c2nnc(SCC(=O)NCCCCCC(=O)O)n2-c2ccc(F)cc2)c1 | 8.47% (inactive) | 5.6% | – | –
3 | CCOC(=O)c1ccc(NC(=O)CSc2nnc(-c3ccncc3)n2C)cc1 | 21.9% (inactive) | 3.98% | – | –
4 | CC(C)NCC(O)COCCOc1ccc(Br)cc1 (stereo unspecified) | 0.83% (inactive) | 23.8% | – | –
5 | Cc1cc(NC(=O)COc2ccc3oc4ccccc4c3c2)no1 | 15.7% (inactive) | -12.8% | – | –
6 | N=C1/C(=C\c2ccc(-c3cccc(Cl)c3)o2)C(=O)N=C2SC=C(c3ccccc3)N12 | 4.02% (inactive) | -13.8% | – | –
7 | CC1(OC(=O)CCc2ccccc2)C(=O)C=C2C=C(c3ccc(C#N)cc3)N(C3CCCCC3)C=C2C1=O (stereo unspecified) | – | 20.5% | – | inactive
8 | Cc1ccc(CNC(=O)C2(C)Oc3ccccc3NC2=O)cc1 (stereo unspecified) | 18.2% (inactive) | -6.1% | – | –
9 | CS(=O)(=O)c1ccc2nc(NC(=O)c3cccc(Cl)c3)sc2c1 | 18.2% (inactive) | 5.93% | – | –
10 | CN(CCCC1CCCC1)C(=O)c1cc(COc2ccc(F)cc2F)on1 | -23.9% (inactive) | 15.8% | – | –
11 | CC(C)CC(=O)/C=C/n1c(=S)oc2ccccc21 | – | -3.17% | 23.1 µM (active) | –
12 | O=C(OCc1ccc(Cl)cc1)c1cnccn1 | – | 23.8% | 7.31 µM (active) | –
13 | COc1ccc(/C=N\NC(=O)COc2ccc(Cl)cc2Cl)c(C(=O)O)c1OC | 3.57% (inactive) | 11.7% | – | –
14 | O=C(Nc1ccc(C(=O)N2CCOCC2)cc1)c1cnn2c(C(F)F)cc(-c3ccccc3)nc12 | 12.7% (inactive) | 19.9% | – | –
15 | Cc1ccc(-c2cc(C(=O)NC3CCCC3)no2)cc1 | 71.1% (inactive) | -1.32% | – | –
16 | Cc1ccc(S(=O)(=O)N2CCCCC2CCNC(=O)C(=O)NCc2ccccc2C)cc1 (stereo unspecified) | – | – | 9.2 µM (active) | –
17 | COc1ccc(CCc2cc(OC)cc(=O)o2)cc1 | 16.7% (inactive) | -1.16% | – | –
18 | O=C(OCCc1cc2ccccc2c(=O)o1)c1cccc(Br)c1 | – | -23.3% | 0.13 µM (active) | –
19 | O=C(NC1CCCN(CCc2ccccc2)C1)C1CCCC1 (stereo unspecified) | -3.29% (inactive) | 8.14% | – | –
20 | CCS(=O)(=O)N1CCCC(C(=O)NCCc2ccccc2)C1 (stereo unspecified) | – | -14.3% | 25.9 µM (active) | –
21 | Cc1ccc(NC(=O)CN2CCN(Cc3ccccc3)CC2)cc1 | 5.7% (inactive) | – | – | –
22 | C/C(N)=C(/C#N)C(=O)COC(=O)c1ccc(NC(N)=O)cc1 | 7.52% (inactive) | 13.4% | – | –
23 | N=c1c(C(=O)NCCc2ccccc2)cc2c(=O)n3ccccc3nc2n1Cc1ccco1 | – | -1.35% | 0.82 µM (active) | –
24 | Cn1c(=O)n(C)c2cc(NC(=O)c3ccc(F)cc3)ccc21 | – | -7.46% | – | inactive
25 | O=C(COC(=O)c1cc(S(=O)(=O)N2CCOCC2)ccc1O)NCC1CCCO1 (stereo unspecified) | 19.7% (inactive) | -22.6% | – | –
26 | O=C(N/N=C/c1ccco1)c1cc(-c2ccccc2)nc2ccccc12 | – | -7.31% | 29.1 µM (active) | –
27 | Cc1cc(C)c2[nH]c(=O)c(CN(C(=O)C3CCCO3)C3CCCC3)cc2c1 (stereo unspecified) | 3.45% (inactive) | 9.83% | – | –
